Screen size: about 68,000 compounds; about 2,700 (4%) showed an effect of 50% or more. This is one part of a sample in which strong results are shown more often than they occur.
System: Plasmodium berghei
Test: Screen against P. berghei liver stage (PbLuc), transformed with Luciferase, at 2uM
Type: functional, HepG2
Conditions: tested at 2 uM

Structure (SMILES)	INHIBITION
Nc1cc(C(=O)N2CCC(Oc3cccc(C(F)(F)F)c3)CC2)ccn1	72.05%
Cc1ccc(CN(C(=O)NCC2CCCO2)C2CC2)o1 (centres undefined)	57.85%
CNc1cc(C2CCCN2C(=O)CCc2ccccc2F)ccn1 (centres undefined)	-34.8%
O=S(=O)(NC1CCC12CCN(CC1CC1)CC2)c1ccccc1 (centres undefined)	-3.36%
CCS(=O)(=O)c1ccc(N2CCC(NC(C)=O)CC2)cc1	-0.54%
C[C@@H]1CN(C(=O)CCc2cnn(C)c2)C[C@@]1(O)C1CCC1	11.33%
Cc1cnn(CC2CN(c3ccc(C#N)cn3)CCO2)c1 (centres undefined)	-11.2%
CCC(CC)c1cc(CNC(=O)N2CCOC(C)C2)on1 (centres undefined)	-40.76%
COCC(=O)NC1CC2(CCN(Cc3ccco3)CC2)c2ccccc21 (centres undefined)	-40.39%
CCC(CC)c1cc(CNC(=O)N2CCCC(N(C)C)C2)on1 (centres undefined)	28.23%
N#Cc1ccccc1CNC(C(=O)N1CCOCC1)c1ccccc1 (centres undefined)	-13.11%
CCOCCN1CCN(CC(O)c2cc(Cl)ccc2Cl)CC1 (centres undefined)	50.61%
CCN(Cc1ccncc1)C1CCCN(Cc2ccc(F)cc2OC)C1 (centres undefined)	51.42%
Cc1nc(N2CCOCC2)nc2c1COCC21CCN(CC2CC2)C1 (centres undefined)	-27.12%
CCN(Cc1cccs1)C(=O)c1ccc(=O)n(C)c1	50.59%
Cc1nc(C)n(C2CCCN(C(=O)c3cscn3)C2)n1 (centres undefined)	-13.94%
O=C(NCCc1nnc2n1CCC2)N1CCC2(CCCCC2)C1	-9.03%
Cc1ccc(N2CC[C@@H]3CN(Cc4cc[nH]n4)C[C@@H]3C2)nn1	27.95%
CCn1nc(C)c(CNC(=O)c2nnc3ccc(Cl)cc3n2)c1C	26.56%
Cc1cc(C(F)(F)F)n2nc(C3CCCN3C3CCSCC3)cc2n1 (centres undefined)	36%
O=C(c1ccc(=O)[nH]c1)N1CCC(Oc2cccc(C(F)(F)F)c2)CC1	57.75%
COC1CCN(C(=O)COC(C)=O)CC(=O)N(C)c2ccccc21 (centres undefined)	-46.46%
CCCS(=O)(=O)N1CCC2(CC1)CN(c1ccccn1)CCO2	72.41%
CS(=O)(=O)CCNCc1ccc(OCc2ccncc2)cc1	-117.21%
Cc1noc(C)c1S(=O)(=O)N1CCC(Oc2ccccn2)CC1	-11.22%
CCCC1(CO)CCCN(C(=O)CNC(C)=O)C1 (centres undefined)	15.27%
CN(C)c1nccc(-c2c[nH][nH]c2=O)n1	3.97%

Structure (SMILES)	INHIBITION
Cc1noc(C)c1CC(=O)N1CCC(Nc2cccnn2)CC1	-57.89%
CC(=O)NC(Cc1c[nH]c2cc(F)ccc12)C(=O)Nc1nncs1 (centres undefined)	59.94%
CC[C@H]1N(Cc2ccco2)CCC[C@]12CCC(=O)N2C	23.26%
CC(C)N(C)Cc1cnc2n1CCN(S(=O)(=O)c1ccccc1)C2	29.3%
CN(C)C1CCCN(C(=O)NCCC(C)(C)C)C1 (centres undefined)	28.95%
Cc1nn(C)c(N2CCOCC2)c1CNC1CCC(O)CC1 (centres undefined)	-5.7%
NC(=O)C(NC(=O)COC1CCCC1)c1ccccc1 (centres undefined)	-6.27%
Cc1ncoc1C(=O)N1CCc2[nH]nc(-c3ccc4c(c3)OCO4)c2C1	-4.53%
CCOCCn1c(=O)[nH]c2cc(C(=O)N(C)Cc3nc(C)cs3)ccc21	51.98%
O=C(c1ccco1)N1CCCC1C1CCN(Cc2ccccc2)CC1 (centres undefined)	3%
CCNC(=O)NC(C)(C)C(=O)NCCc1csc2ccccc12	32.03%
Cc1ccc(O)c(CNCC(C)c2nc3ccccc3o2)n1 (centres undefined)	35.36%
CCc1ccc(C2NCCc3cc4c(cc32)OCCO4)cc1 (centres undefined)	-5.98%
CCc1nc(C)c(CN2CCN(c3ncnc4c(C)csc34)CC2)[nH]1	-3.25%
Cc1ccc(C)c(NS(=O)(=O)c2cc3c(c(C(=O)O)c2)OCCO3)c1	-5.09%
Cc1cccc(N2CCC3(CCCN(C(=O)c4cccnc4)C3)C2)n1 (centres undefined)	-37.2%
CC(=O)Nc1ccc(-n2cncn2)c(F)c1	8.5%
CC(=O)N(Cc1noc(C)n1)C1CCN(Cc2ncc(C(C)C)o2)C1 (centres undefined)	8.06%
Cc1cc(C2CCCCN2C(=O)CN2C(=O)OC(C)(C)C2=O)no1 (centres undefined)	13.51%
CSCC(=O)N1CCCC(n2ccnc2C(C)C)C1 (centres undefined)	-47.97%
Cc1cccc(C(=O)NCc2ccnc(N(C)C)c2)n1	-11.1%
O=c1[nH]c(NC2CCCC2)nc2nccc(-c3ccsc3)c12	-18.11%
CCc1nc2ccccc2c(=O)n1CC1(O)CCN(C(=O)C(C)C)CC1	59.91%
O=C(Nc1nncs1)C1CSCN1C(=O)C1CCCC1 (centres undefined)	-67.78%
O=C(COC[C@]12COC[C@H]1CN(C1CCC1)C2)N1CCCC1	-37.65%
c1ccc(NCc2ccc(Cn3ccnc3)cc2)nc1	17.64%
O=C(Nc1ccccc1)c1ccc2c(c1)C1(CCCCC1)CN2	-9.98%

Source: ChEMBL document CHEMBL4513216, “Probing the Open Global Health Chemical Diversity Library for Multistage-Active Starting Points for Next-Generation Antimalarials” (ACS Infect Dis, 2020)
